Source: PubChem
Hits are enriched below; roughly 2.4% of the tested compounds scored in any of these assays.
MEKK3 PB1 HTS = MEKK3-MEK5 PB1 interaction, increase or decrease | AID 1529 | bead-based flow cytometry, Alexa488-MEK5 binding to MEKK3; actives lie on both sides; 0 = blocked by unlabeled MEK5, 100 = vehicle | binding response (% of control), % at 10 µM | Q99759 | hit rate 1.4% among 290,000;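 active = binding response more than 3 SD above or below the average of its plate-row segment, actives on both sides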;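 also: Alexa488 bead fluorescence after subtracting the streptavidin-only scavenger bead signal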
Target sequence (Q99759 whole entry, looked up): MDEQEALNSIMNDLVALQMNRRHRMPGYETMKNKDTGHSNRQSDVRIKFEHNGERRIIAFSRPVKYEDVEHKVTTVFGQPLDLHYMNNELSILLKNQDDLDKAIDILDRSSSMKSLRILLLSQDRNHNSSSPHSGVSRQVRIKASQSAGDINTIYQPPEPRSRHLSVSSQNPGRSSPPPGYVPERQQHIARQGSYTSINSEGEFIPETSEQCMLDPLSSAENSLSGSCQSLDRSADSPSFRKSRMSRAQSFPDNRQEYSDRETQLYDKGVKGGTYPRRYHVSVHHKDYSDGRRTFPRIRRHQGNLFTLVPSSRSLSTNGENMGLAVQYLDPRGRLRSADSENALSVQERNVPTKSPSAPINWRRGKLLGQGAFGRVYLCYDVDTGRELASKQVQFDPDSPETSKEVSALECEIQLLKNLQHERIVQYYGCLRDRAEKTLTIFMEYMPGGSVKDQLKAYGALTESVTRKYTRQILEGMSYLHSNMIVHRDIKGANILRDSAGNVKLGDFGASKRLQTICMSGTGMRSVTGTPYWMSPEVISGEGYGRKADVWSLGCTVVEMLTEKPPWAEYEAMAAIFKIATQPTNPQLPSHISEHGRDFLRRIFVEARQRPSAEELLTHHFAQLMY
MEKK2 WT-MEK5 = raises or lowers MEK5 binding to wildtype human MEKK2 PB1 domain. hit rate 1.1% among 290,000. bead flow cytometry, Alexa488-MEK5 binding to MEKK2 WT; actives lie on both sides. binding response (% of control), % at 10 µM; in the data active = binding response below about 67% or above about 130%
Pf gamet viab = kills late stage P. falciparum gametocytes. P. falciparum stage V gametocytes, ATP luminescence, 24 h. inhibition, % at 10.9 µM. hit rate 0.065% among 150,000;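 active = inhibition above the mean plus 3 SD of compounds within the control limits, set per campaign, cut at about 38% in these data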;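 also: 0% = DMSO wells and 100% = medium only without gametocytes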
Arbovirus inh = antivirals against arbovirus infection; arbovirus infection cell-based antiviral screen; inhibition, % at 10 µM; hit rate 0.37% among 200,000; AID 1251; in the data active = inhibition above about 30%
MEKK2mut PB1 HTS = signal of MEK5 binding to mutant human MEKK2 PB1 domain; bead flow cytometry, Alexa488-MEK5 binding to MEKK2 mutant; percent response, % at 10 µM; hit rate 0.35% among 290,000; in the data active = percent response above about 24%, passing the limit was not always enough
MEKK2wt confirm = raises or lowers MEK5 binding to wildtype human MEKK2, retest | hit rate 2.4% among 5,900 | bead flow cytometry, Alexa488-MEK5 binding to MEKK2 WT; actives lie on both sides | binding response (% of control), % at 10 µM | AID 1892 | shares compounds with MEKK3 PB1 HTS; in the data active = binding response below about 16% or above about 210%; inactive = in between
MEKK2mut-MEK5 = signal of MEK5 binding to mutant human MEKK2, retest. shares compounds with MEKK3 PB1 HTS. bead flow cytometry, Alexa488-MEK5 binding to MEKK2 mutant. percent response, % at 10 µM. hit rate 2% among 5,900. AID 1893; in the data active = percent response mostly above about 71%, no sharp cut-off; inactive = mostly below about 38%;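 also: higher means compound restores mutant binding toward wildtype level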
MEKK3 confirm = confirmation of inhibitors of MEK5 binding to human MEKK3; shares compounds with MEKK3 PB1 HTS; bead flow cytometry, Alexa488-MEK5 binding to MEKK3; active compounds read low; binding response (% of control), % at 10 µM; hit rate 1.8% among 5,900; AID 1894;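 active = binding response below 72% of control, or above a set upper limit, though filed actives all read lower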;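 also: 100% = DMSO only wells and 0% = binding blocked by excess unlabeled MEK5; lower values mean stronger disruption of MEK5 binding to MEKK3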
Numbers without * were called inactive; ! = a repeat was not active; [ ] = another dose, or the depositor's remark.

`Cc1ccc2[nH]c3c(=O)n(CC(=O)N4CC(C)CC(C)C4)ncc3c2c1` (centres undefined) gave MEKK3 PB1 HTS 93, MEKK2 WT-MEK5 94 and MEKK2mut PB1 HTS -6.
Screening CC(=O)Nc1cccc(C(=O)N2CCN(Cc3ccccc3)CC2)c1 returned MEKK3 PB1 HTS -1.0*[inhibitor], MEKK2 WT-MEK5 -1.0*[inhibitor], Arbovirus inh 6, MEKK2mut PB1 HTS -21, MEKK2wt confirm 107, MEKK2mut-MEK5 3 and MEKK3 confirm 105.
`CCCCN1C(=O)/C(=C/C=C2\SCCN2C)SC1=S` gave MEKK3 PB1 HTS 96, MEKK2 WT-MEK5 92, Pf gamet viab 3, Arbovirus inh -15 and MEKK2mut PB1 HTS -8.
For COc1ccc(C(=O)OCN2C(=O)c3ccccc3C2=O)cc1 the results were MEKK3 PB1 HTS 91, MEKK2 WT-MEK5 85, Pf gamet viab -7, Arbovirus inh 4 and MEKK2mut PB1 HTS -9.
Screening COC(=O)C(=NNc1c(C)n(C)n(-c2ccccc2)c1=O)C(=O)OC returned MEKK3 PB1 HTS 141*, MEKK2 WT-MEK5 112, Arbovirus inh -7, MEKK2mut PB1 HTS 1, MEKK2wt confirm 72, MEKK2mut-MEK5 -16 and MEKK3 confirm 74.
`COc1ccc2nc(N(CCN(C)C)C(=O)c3ccc(C(=O)c4ccccc4)cc3)sc2c1` gave MEKK3 PB1 HTS 108, MEKK2 WT-MEK5 146*, MEKK2mut PB1 HTS 24*, MEKK2wt confirm 148, MEKK2mut-MEK5 18 and MEKK3 confirm 102.
Cc1cc(N/N=C/c2ccc(O)cc2)c2cccc(C)c2n1 was read as MEKK3 PB1 HTS 110, MEKK2 WT-MEK5 209*, Pf gamet viab 1, MEKK2mut PB1 HTS 29*, MEKK2wt confirm 134, MEKK2mut-MEK5 21 and MEKK3 confirm 107.
`O=c1c2c3c(sc2nc2n1CCCC2)CCC3` gave MEKK3 PB1 HTS 72*[inhibitor], MEKK2 WT-MEK5 80, Arbovirus inh -8, MEKK2mut PB1 HTS -13, MEKK2wt confirm 99, MEKK2mut-MEK5 -6 and MEKK3 confirm 100.
CC1CCCCN1S(=O)(=O)c1ccc2c(c1)C(C)(C)C(=O)N2C (centres undefined) was read as MEKK3 PB1 HTS 103, MEKK2 WT-MEK5 107 and MEKK2mut PB1 HTS 0.
Nc1c2c(nc3ccc(Br)cc13)N(c1ccccc1)CC2 was read as MEKK3 PB1 HTS 104, MEKK2 WT-MEK5 117, Arbovirus inh 8 and MEKK2mut PB1 HTS 6.
For COc1cccc(/C(C)=N/N=C(\C)c2cccc(OC)c2)c1 the results were MEKK3 PB1 HTS 104, MEKK2 WT-MEK5 102, Pf gamet viab -22 and MEKK2mut PB1 HTS 0.
O=C(c1ccc(Cl)cc1Cl)N1CCC(C(=O)N2CCOCC2)CC1 was read as MEKK3 PB1 HTS 99, MEKK2 WT-MEK5 104 and MEKK2mut PB1 HTS 3.
`CN(C(=O)c1cccc(NC(=O)C2CCN(C(=O)OC(C)(C)C)CC2)c1)C1CCCCC1` gave Pf gamet viab 8.
`O=C(c1ccc(Cl)nc1)N1CCc2ccccc2C1` gave MEKK3 PB1 HTS 14*[inhibitor], MEKK2 WT-MEK5 21*[inhibitor], Arbovirus inh 1, MEKK2mut PB1 HTS -46, MEKK2wt confirm 98, MEKK2mut-MEK5 0 and MEKK3 confirm 102.
`CCOC(=O)C1(C)NC(c2cc(OC)c(OC)c(OC)c2)C2C(=O)N(CC)C(=O)C21` (centres undefined) gave MEKK3 PB1 HTS 2.0*[inhibitor], MEKK2 WT-MEK5 2.0*[inhibitor], Arbovirus inh 0, MEKK2mut PB1 HTS -14, MEKK2wt confirm 108, MEKK2mut-MEK5 6 and MEKK3 confirm 104.
`COCCNC(=S)N(CCc1c(C)[nH]c2ccc(Cl)cc12)Cc1cccnc1` gave MEKK3 PB1 HTS 107, MEKK2 WT-MEK5 124, MEKK2mut PB1 HTS 24*, MEKK2wt confirm 115, MEKK2mut-MEK5 1 and MEKK3 confirm 100.
Cc1cc(C)n(-c2ccc(C(=O)NC(C)C)cc2)n1 was read as MEKK3 PB1 HTS -1.0*[inhibitor], MEKK2 WT-MEK5 -5.0*[inhibitor], Arbovirus inh -4, MEKK2mut PB1 HTS -26, MEKK2wt confirm 98, MEKK2mut-MEK5 -8 and MEKK3 confirm 96.
O=C(N/C(=C\c1ccc(-c2ccccc2)o1)C(=O)N1CCOCC1)c1ccccc1 was read as MEKK3 PB1 HTS 96, MEKK2 WT-MEK5 84, Pf gamet viab -12, Arbovirus inh -12 and MEKK2mut PB1 HTS -11.
`Fc1ccccc1N1CCN(c2ncnc3nc[nH]c23)CC1` gave MEKK3 PB1 HTS 126, MEKK2 WT-MEK5 115, Pf gamet viab -5 and MEKK2mut PB1 HTS 24.
For CCc1ccc(CNC(=O)c2ccc(NC(=O)C3=CSCCO3)cc2)cc1 the results were MEKK3 PB1 HTS 97, MEKK2 WT-MEK5 100 and MEKK2mut PB1 HTS 3.
C=CCn1cccc(C(=O)Nc2ccc(N(C)C)cc2)c1=O was read as MEKK3 PB1 HTS 98, MEKK2 WT-MEK5 99 and MEKK2mut PB1 HTS 2.
`Cc1ccc(Cc2c(C)nc3nc(SCC(=O)NCCCN4CCCCC4)nn3c2C)cc1` gave MEKK3 PB1 HTS 96, MEKK2 WT-MEK5 111 and MEKK2mut PB1 HTS 0.
CC1Cc2ccccc2N1C(=O)CO/N=C/c1ccccc1OC(F)F (centres undefined) was read as MEKK3 PB1 HTS 10*[inhibitor], MEKK2 WT-MEK5 98, Arbovirus inh 0, MEKK2mut PB1 HTS 0, MEKK2wt confirm 101, MEKK2mut-MEK5 0 and MEKK3 confirm 102.
NNC(=O)[C@H]1C[C@@H]1c1ccccc1 was read as MEKK3 PB1 HTS 152*, MEKK2 WT-MEK5 111, Pf gamet viab -5, Arbovirus inh -7, MEKK2mut PB1 HTS 0, MEKK2wt confirm 93, MEKK2mut-MEK5 -9 and MEKK3 confirm 89.
Screening Nc1nncn1C(=O)CCCN1C(=O)c2ccccc2C1=O returned MEKK3 PB1 HTS 122*, MEKK2 WT-MEK5 121, Pf gamet viab -9, Arbovirus inh -1, MEKK2mut PB1 HTS 5, MEKK2wt confirm 107, MEKK2mut-MEK5 5 and MEKK3 confirm 101.
CCCCN(C)CCCNC(=O)/C=C1\Sc2ccccc2NC1=O was read as MEKK3 PB1 HTS 107, MEKK2 WT-MEK5 99, Pf gamet viab 8, Arbovirus inh 3 and MEKK2mut PB1 HTS -10.
